In PubChem BioAssay AID588856 (National Center for Advancing Translational Sciences (NCATS), 2011):
“And” between values parts separate entries of the source, which are not always exact repeats. Equal entries are not always repeated. About 3,100 (0.76%) of roughly 410,000 compounds were called active. Calls follow the shape of the dose curve; as a rule, active = well fitted cell-killing curve with a large enough effect; inactive = no such curve, though single readings can be large or run the other way. Many of the other results were omitted from the sample, so actives are more common in it than they were. More than one record can exist for a structure, and the calls need not agree.

Experiment: qHTS for Inhibitors of TGF-b: Cytotox Counterscreen
Conditions: HepG2 CAGA-GFP viability, ATP luminescence, 18 h; series mostly up to 46.1 µM; activity change, negative = cytotoxicity: at the top concentration
Summary of the method: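 HepG2 CAGA-GFP cells (1000/well, DMEM with 1% FBS) received compound, then TGF-beta at 500 pg/mL final, and were incubated 18 hours at 37 degrees C. Viability was read by CellTiter-Glo luminescence. Media-only wells were set as complete cell-killing and DMSO as no toxicity.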
Potency is read from the fitted curve at half-maximal effect.

| Compound | Potency | activity change, negative = cytotoxicity |
| --- | --- | --- |
| COc1ccc(-c2cn3c(n2)sc2cc(C(=O)Nc4ccccc4F)ccc23)cc1 |  | -25.4% (inactive) |
| CCOc1ccc(-c2n[nH]c3c2C(c2ccccc2OC)N(c2ccc(Br)cc2)C3=O)cc1 (centres undefined) |  | -17.9% (inactive) |
| Cc1oc2ccc(O)c(CN3CCCCC3)c2c1C(=O)Nc1cccc(C(F)(F)F)c1 |  | -71.8% (inactive) |
| CCOC(=O)c1c(C)[nH]c2c1-c1ccccc1C(=O)C2=O | 1.26 µM (active) |  |
| Cc1ccc(NS(=O)(=O)c2ccc(F)cc2)nc1 |  | -17% (inactive) |
| N#CCC(=O)N/N=C/c1cn(Cc2ccc3ccccc3c2)c2ccccc12 | 3.55 µM (active) |  |
| CCOC(=O)c1c(-c2ccc(C)cc2C)csc1NC(=O)CSc1nnnn1C |  | -0.949% (inactive) |
| CCc1ccc(C(=O)CC2(O)C(=O)N(CCc3ccccc3)c3ccc(Br)cc32)cc1 (centres undefined) | 14.1 µM (active) |  |
| CCn1c2ccccc2c2nnc(SCC(=O)O)nc21 |  | -10.9% (inactive) |
| CCCSC(=S)NC1CCS(=O)(=O)C1 (centres undefined) | 11.2 µM (active) |  |
| O=C(NC1CCCCC1)C1CCC(CNS(=O)(=O)c2ccccc2)CC1 (centres undefined) |  | 0.959% (inactive) |
| Cc1csc[n+]1CCC1CCCCC1 |  | -12.3% (inactive) |
| CCS(=O)(=O)c1nc(S(=O)(=O)c2ccc(C)cc2)c(NCc2ccc(Cl)cc2)s1 |  | -1.56% (inactive) |
| CN(C)c1ccc(C=Nc2ccc(/C=C/c3ccnc4ccccc34)cc2)cc1 |  | -25.8% (inactive) |
| O=C(NC1=CC(=O)c2ccccc2C1=O)c1ccccc1 | 15.8 µM (active) |  |
| CC(=O)c1ccc[n+](C(C)CCC(C)[n+]2cccc(C(C)=O)c2)c1 (centres undefined) |  | 18.6% (inactive) |
| COc1cc(OC)c2c(C)cc(=O)oc2c1C(CCN1CCCCC1)c1ccc(N(C)C)cc1 (centres undefined) |  | -34.4% (inactive) |
| COc1ccccc1-c1ccnc2[nH]n(-c3ccccc3)c(=O)c12 |  | -6.7% (inactive) |
| CC(C)CC[n+]1ccn(C2=C([O-])c3ccccc3C(=O)/C2=N\S(=O)(=O)c2ccccc2)c1 | 5.62 µM (active) |  |
| CC(=O)Nc1cccc(NC(=O)CSc2nccn2Cc2ccc3c(c2)OCO3)c1 |  | -20% (inactive) |
| CC1=C/C(=N\OS(=O)(=O)c2ccccc2)C=CC1=O | 12.6 µM (active) |  |
| CCC(=O)c1ccc(N2CCN(C(=O)c3cc([N+](=O)[O-])ccc3F)CC2)c(F)c1 |  | -3% (inactive) |

| Compound | Potency | activity change, negative = cytotoxicity |
| --- | --- | --- |
| CCOC(=O)c1ccc(NC(=O)CC2C(=O)N(c3ccccc3)C(=O)N2Cc2cccs2)cc1 (centres undefined) |  | -9.2% (inactive) |
| CCC(=O)N1CCc2cc(CNC(=O)Nc3ccccc3Cl)ccc21 |  | -8.04% (inactive) |
| CCCCOc1ccc(Cn2c(=O)oc3ccc(C)cc32)cc1OC |  | 0.757% (inactive) |
| O=C(CSc1nc(Nc2ccccc2)nc(N2CCOCC2)n1)Nc1cc(Cl)ccc1O | 6.31 µM (active) |  |
| CC(C)c1ccc2oc(-c3cc(NC(=O)c4cccs4)ccc3Cl)nc2c1 |  | -4.59% (inactive) |
| Cc1cc[n+](C2CCCCC2)cc1 |  | -32.8% (inactive) |
| CCOc1ccc(CNC(=O)C2CCCN(c3nnc(C)c4c(C)n(-c5ccccc5)nc34)C2)cc1 (centres undefined) | inactive and 12.6 µM (active) |  |
| CC(C)(C)c1ccc(C(=O)C[n+]2cccc3cc(Cl)ccc32)cc1 |  | -92% (inactive) |
| CCc1ccc(NC(=O)C2CCCN2S(=O)(=O)c2ccc3nc(-c4ccccc4)[nH]c3c2)cc1 (centres undefined) |  | -33.6% (inactive) |
| Cc1cccc(-n2ncc(Cl)c(Cl)c2=O)c1 | 11.2 µM (active) |  |
| N#Cc1ccc[n+](CC(=O)c2ccc(F)cc2)c1 |  | 1.22% (inactive) |
| COc1cc(/C=N/O)cc(Br)c1OS(=O)(=O)c1ccc(C)cc1 | 12.6 µM (active) |  |
| CCOc1ccc(C(=O)N2CCN(CCc3ccccn3)CC2)cc1 |  | 3.93% (inactive) |
| O=C(Nc1ccc(Cl)cc1)c1cnn2c1NC(=C1CC1)C=C2C(F)F |  | 8.6% (inactive) |
| COc1cc(OC)c(N(C)C(=O)c2cc3c(=O)oc4ccccc4c3s2)cc1Cl |  | -20% (inactive) |
| O=C(CN1c2ccccc2S(=O)(=O)c2ccccc21)Nc1cccc(C(F)(F)F)c1 |  | -28.4% (inactive) |
| COc1ccc(C(=O)/C=C/c2cccnc2)c(OC)c1 | 15.8 µM (active) |  |
| CCc1ccc(CNC(=O)c2cc3cc4ccc(OC)cc4nc3o2)cc1 |  | 3.03% (inactive) |
| O=C(CC(NCc1cccnc1)C(=O)O)Nc1ccc(O)cc1 (centres undefined) |  | -1.55% (inactive) |
| Nc1ncc(S(=O)(=O)Nc2ccc(OC(F)(F)F)cc2)cn1 |  | -7.99% (inactive) |
| Cc1ccc(N2C(=O)C3N=NN(CC(=O)N4N=C(c5cccc6ccccc56)CC4c4ccccc4)C3C2=O)cc1 (centres undefined) |  | -12.9% (inactive) |
| COC(=O)c1ccc(Cn2c(SCC(=O)N(C)c3ccccc3)nc3ccccc32)cc1 |  | -22% (inactive) |

| Compound | Potency | activity change, negative = cytotoxicity |
| --- | --- | --- |
| Cc1ccc(Cn2c(CCCNC(=O)C3CCCCC3)nc3ccccc32)cc1 |  | -24% (inactive) |
| CCc1ccc(CN(Cc2ccco2)C(=O)c2ccccc2Cl)cc1 |  | -52% (inactive) |
| COc1ccc(-c2nc(S(=O)(=O)c3ccccc3)c(N3CCCCC3)o2)cc1 |  | -4.93% (inactive) |
| Nc1ccc(Nc2ccccc2)cc1 | 12.6 µM (active) |  |
| Cc1ccc(C(=O)N2CCc3cc(CNC(=O)c4ccc(Br)cc4)ccc32)cc1 |  | -18% (inactive) |
| COc1ccc(C2CC(c3cccc(OC)c3)=NN2c2ccc(S(N)(=O)=O)cc2)cc1 (centres undefined) |  | -33.7% (inactive) |
| CCCCC(O)(CCCC)C(=O)NN(C(=O)CCl)c1ccccc1 |  | -35.8% (inactive) |
| O=C(NCc1ccc(Cl)cc1)c1ccc2c(c1)nnn2C1CCCC1 |  | -20% (inactive) |
| CCOC(=O)c1c(C)oc2nc(C)nc(N(CC(C)C)CC(C)C)c12 |  | -42.6% (inactive) |
| COc1ccc(-c2c(C#Cc3ccccc3)c3ccccc3n2C)cc1 |  | 0.571% (inactive) |
| O=C(NCC1CC1)C1(C(F)(F)F)C/C(=C\CCO)CCCO1 (centres undefined) |  | 2.46% (inactive) |
| Oc1ccccc1C1=NN(c2ccccc2)C(c2ccccc2)C1 (centres undefined) | 10 µM (active) |  |
| Cc1cccnc1C(NC(=O)C1CCN(Cc2ccc(Cl)c(Cl)c2)CC1)c1ccc(Cl)cc1 (centres undefined) |  | -35.5% (inactive) |
| COc1ccc(Cc2nc3ccc(C(=O)NCc4ccc(OC)cc4OC)cc3o2)cc1 |  | -13.9% (inactive) |
| COc1ccc(-c2nc3sc(CCNC(=O)C(C)(C)C)c(C)n3n2)cc1 |  | -8.78% (inactive) |
| COc1ccc(C(CCN(Cc2ccc(OC)c(OC)c2)C(=O)CCl)c2ccccc2)cc1 (centres undefined) | 11.2 µM (active) |  |
| Cc1cc(F)ccc1NS(=O)(=O)c1ccc(-n2cccn2)cc1 |  | -13.1% (inactive) |
| Cc1cccc(N2CCN(C(=O)c3cc4c(=O)oc5ccccc5c4s3)CC2C)c1 (centres undefined) |  | -22.6% (inactive) |
| Cc1cc(C)c(NC(=O)Cn2c(SCC(=O)NCc3ccccc3)nc3ccccc32)c(C)c1 |  | 1.54% (inactive) |
| O=[N+]([O-])c1ccc(/C=C/c2ccc3cccnc3c2)cc1 |  | -53.7% (inactive) |
